Inconclusive results are not listed. Calls of active or inactive are those of the source. Unless noted, calls follow the shape of the dose curve; as a rule, active = well fitted curve in the direction sought with a large enough effect; inconclusive = small, poorly fitted or top-dose-only effect, or another doubt; inactive = no such curve, though single readings can be large; an effect the other way counts as inactive or inconclusive.

Experiment [1] concerns the target Cytochrome P450 3A4 (Homo sapiens) (UniProt P08684). Briefly: qHTS Assay for Inhibitors and Substrates of Cytochrome P450 3A4 (AID 884). Also: nearly all actives have a fitted effect of over 50% in size. Also: potency is read from the fitted curve at half-maximal effect. As to activity change, negative = inhibition: % is scaled to controls: 0 for no effect and ±100 for the full control effect. The procedure, abridged: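 Luminescent readout of luciferin produced by CYP3A4 (20 nM) dealkylation of Luciferin-PPXE, 25 uM (its KM). NADPH-driven reaction ran 60 min at RT after 10 min compound preincubation; data scaled to 57 uM ketoconazole as 100% inhibition.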
(In general: In qHTS, concentration-response curves come from the screen itself.)

Experiment [2] in a line: Confirmation and Secondary Assay for Modulators of Hemoglobin Beta Chain Splicing at IVS2 654 locus (AID 910).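 Also: HeLa cells stably carrying EGFP split by mutant beta-globin IVS2-654 intron; % of control where 0% means no effect.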 Put shortly:
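HeLa cells stably expressing EGFP interrupted by β-globin IVS2-654 intron, seeded overnight in Opti-MEM/2% FCS, then treated 2 days at 37 °C. Restored splicing read as total peak GFP intensity per well by laser scanning cytometry (488 nm excitation, 500–520 nm emission); 500 nM antisense PNA as control.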

The nature of experiment [3]: Confirmation and Secondary Assay for Modulators of Hemoglobin Beta Chain Splicing at IVS2 705 locus (AID 930).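 Also: HeLa cells stably expressing the EGFP-705 splicing reporter; GFP fluorescence per well restored by corrected splicing of the IVS2-705 intron in EGFP; % of control where 0% means no effect.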 The procedure, abridged: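 Secondary splice-site specificity test uses HeLa expressing CMV-driven EGFP interrupted by IVS2-705; cells were treated 2 days at 37C with 500 nM antisense PNA as positive control.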
Experiment [4] is described as follows: qHTS Assay for Lipid Storage Modulators (AID 1519; calls by dose curve; also: potency is read from the fitted curve at half-maximal effect; as to activity change, negative = inhibition: % is scaled to controls: 0 for no effect and ±100 for the full control effect). Conditions: Drosophila S3 cells, BODIPY lipid droplet/cell ratio, laser cytometry, cells loaded with oleic acid. Put shortly:
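Cells seeded at 5,000 per well were treated with compounds over a concentration series and loaded with oleic acid (400 uM, as added). Lipid droplet fluorescence (488 nm excitation, 500-530 nm channel) was read by laser-scanning cytometry and normalized to 20 uM Triacsin C.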

For experiment [5], the target named is Ubiquitin carboxyl-terminal hydrolase 1 (Homo sapiens) (UniProt O94782). Briefly: Inhibitors of USP1/UAF1: Pilot qHTS (AID 504865).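 Also: rhodamine fluorescence freed from ubiquitin-rhodamine substrate followed over time; top concentration of the series differs between compounds; % is scaled to controls: 0 for no effect and ±100 for the full control effect; nearly all actives have a fitted effect of over 35% in size.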 The procedure, abridged:
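USP1/UAF1 complex (1nM) preincubated with compound 15 min at room temperature, then Ub-Rho substrate (150nM final) added. Fluorescence read kinetically at 480/540 nm, 6 reads every 60 seconds. Buffer: 50mM HEPES pH 7.8, 0.5mM EDTA, 0.1 mg/ml BSA, 1mM TCEP, 0.01% Tween-20.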

Experiment [6] deals with Cytochrome P450 3A4 (Homo sapiens) (UniProt P08684). Kind of experiment: qHTS Assay for Activators of Cytochrome P450 3A4 (AID 885). Also: nearly all actives have a fitted effect of over 65% in size. The procedure, abridged:
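Human CYP3A4 dealkylates Luciferin-PPXE to luciferin, which luciferase detection converts to light. Substrate was at its KM (25uM), buffer 200mM KPO4, reaction 60 min at RT.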

Experiment [7] has as its target DNA dC->dU-editing enzyme APOBEC-3G (Homo sapiens) (UniProt Q9HC16). Kind of experiment: qHTS for inhibitors of Vif-A3G interactions: Validation (AID 588379). Also: 0% is about no effect. Put shortly: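 Yellow fluorescence (Ex 488, Em 500-530) of Vif-coexpressing HeLa A3G-eYFP cells, scanned by Acumen cytometer, reports blocked A3G degradation. Cells plated at 700/well overnight at 37 deg C before compound addition, then a further overnight compound incubation at 37 deg C.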

The mark [8] stands for this setting: measured here: cell count channel max response.
The mark [9] stands for this setting: measured here: lipid channel max response.

Chain of Cytochrome P450 3A4 (Homo sapiens) (P08684 whole entry, looked up): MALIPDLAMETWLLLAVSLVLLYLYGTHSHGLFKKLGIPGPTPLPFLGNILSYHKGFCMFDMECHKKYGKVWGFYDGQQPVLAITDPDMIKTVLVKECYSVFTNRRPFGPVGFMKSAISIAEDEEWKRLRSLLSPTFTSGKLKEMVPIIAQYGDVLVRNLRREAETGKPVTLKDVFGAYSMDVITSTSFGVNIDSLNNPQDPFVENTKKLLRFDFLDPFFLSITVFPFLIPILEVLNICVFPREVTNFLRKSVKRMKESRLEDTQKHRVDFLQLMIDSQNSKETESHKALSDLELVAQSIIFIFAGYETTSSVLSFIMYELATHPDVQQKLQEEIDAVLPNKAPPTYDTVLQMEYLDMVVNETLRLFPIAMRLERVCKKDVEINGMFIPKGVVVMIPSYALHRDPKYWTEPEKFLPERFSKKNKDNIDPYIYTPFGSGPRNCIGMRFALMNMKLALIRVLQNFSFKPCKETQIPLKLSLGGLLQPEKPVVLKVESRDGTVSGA
Chain of DNA dC->dU-editing enzyme APOBEC-3G (Homo sapiens) (Q9HC16 whole entry, looked up): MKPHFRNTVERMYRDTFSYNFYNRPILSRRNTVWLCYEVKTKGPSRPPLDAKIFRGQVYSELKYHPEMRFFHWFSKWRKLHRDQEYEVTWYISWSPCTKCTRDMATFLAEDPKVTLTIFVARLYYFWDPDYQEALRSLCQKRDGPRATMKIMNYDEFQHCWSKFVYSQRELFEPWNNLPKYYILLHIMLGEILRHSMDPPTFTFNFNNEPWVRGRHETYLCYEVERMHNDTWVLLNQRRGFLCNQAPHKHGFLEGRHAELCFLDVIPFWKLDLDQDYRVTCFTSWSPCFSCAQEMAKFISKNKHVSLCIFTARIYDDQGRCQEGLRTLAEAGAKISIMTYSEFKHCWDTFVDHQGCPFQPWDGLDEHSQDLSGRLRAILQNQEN
Chain of Ubiquitin carboxyl-terminal hydrolase 1 (Homo sapiens) (O94782 whole entry, looked up): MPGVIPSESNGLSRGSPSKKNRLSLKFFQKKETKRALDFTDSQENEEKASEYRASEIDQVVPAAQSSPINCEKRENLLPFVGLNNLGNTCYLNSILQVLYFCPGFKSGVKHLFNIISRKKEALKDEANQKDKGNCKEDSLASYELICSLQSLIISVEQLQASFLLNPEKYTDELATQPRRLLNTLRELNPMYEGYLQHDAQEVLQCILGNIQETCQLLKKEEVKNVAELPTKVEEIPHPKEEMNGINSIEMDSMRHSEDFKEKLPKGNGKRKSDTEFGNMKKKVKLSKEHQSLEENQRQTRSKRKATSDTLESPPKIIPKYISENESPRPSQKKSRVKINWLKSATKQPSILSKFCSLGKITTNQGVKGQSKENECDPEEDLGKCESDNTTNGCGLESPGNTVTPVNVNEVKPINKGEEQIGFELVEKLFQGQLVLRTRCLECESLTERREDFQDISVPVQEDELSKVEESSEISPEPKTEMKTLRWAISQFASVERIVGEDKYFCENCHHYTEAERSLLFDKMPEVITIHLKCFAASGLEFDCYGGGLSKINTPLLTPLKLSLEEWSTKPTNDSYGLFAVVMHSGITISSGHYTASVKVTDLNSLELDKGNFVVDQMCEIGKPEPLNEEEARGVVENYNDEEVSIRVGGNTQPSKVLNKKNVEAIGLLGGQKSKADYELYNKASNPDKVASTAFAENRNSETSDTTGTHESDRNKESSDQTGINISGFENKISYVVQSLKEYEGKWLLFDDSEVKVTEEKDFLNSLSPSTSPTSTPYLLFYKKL

Regarding `OCC1CCCN2CCCCC12` (centres undefined), the Potency entry in experiment [1], in experiment [2], in experiment [3] and in experiment [5] was “inactive” in each case. Further, the activity change, negative = inhibition in experiment [4] (at 57.5 µM (top of the series)) was 1.09% (inactive). The max response in experiment [4] (setting [8]) is -1.96%; in experiment [4] (setting [9]) it was 1.94%.
Regarding `CCN1C[C@@]2(COC)C3[C@@H](OC)C4[C@@H]1[C@@]3(C1C[C@@]3(O)[C@H](OC(=O)c5ccccc5)C1[C@]4(OC(C)=O)[C@@H](O)[C@@H]3OC)[C@@H](OC)C[C@H]2O` (some centres undefined), the Potency result in experiment [6] was “inactive”. In addition, the activity change, negative = inhibition in experiment [4] (at 57.5 µM (top of the series)) is 0.0984% (inactive). The max response in experiment [4] (setting [8]) is -8.1%; in experiment [4] (setting [9]), -8.3%. In experiment [7], the call was inactive.
For `CC(=O)OC1C[C@@]2(C)C(c3ccoc3)C[C@H]3O[C@@]32[C@@]2(C)C(=O)C(O)=C3C(C)(C)C(=O)C=C[C@]3(C)C12` (some centres undefined), the Potency in experiment [1] is 0.398 µM (active); in experiment [4] it was 15.8 µM (active). For the same compound, the Potency result in experiment [6], in experiment [2] and in experiment [3] was “inactive” each time. In addition, the max response in experiment [4] (setting [8]) is -2.69%; in experiment [4] (setting [9]), -67.6%.
On to `CC1(C)C(O)CC(O)[C@]2(C)C1CC(=O)[C@]1(C)C2CC[C@@]2(C)C(c3ccoc3)OC(=O)C3OC321` (some centres undefined), for which the Potency in experiment [1] is 6.31 µM (active). For the same compound, the Potency entry in experiment [6], in experiment [2] and in experiment [3] was “inactive” each time. Moreover, the activity change, negative = inhibition in experiment [4] (at 57.5 µM (top of the series)) is -5.65% (inactive). The max response in experiment [4] (setting [8]) was determined as 17%; in experiment [4] (setting [9]), 11.8%.
With `c1cc2c(cc1C1OC[C@@H]3C(c4ccc5c(c4)OCO5)OCC13)OCO2` (some centres undefined), the Potency in experiment [1] is 0.0794 µM (active). Also, the Potency entry in experiment [6], in experiment [2] and in experiment [3] was “inactive” each time. Moreover, the activity change, negative = inhibition in experiment [4] (at 57.5 µM (top of the series)) was 7.47% (inactive). Also, the max response amounted to 12.5% in experiment [4] (setting [8]) and 26% in experiment [4] (setting [9]).
As for `C[C@]12CCC(=O)C=C1CCc1ccc(O)cc12`, the Potency in experiment [1] was 25.1 µM (active). Moreover, the Potency result in experiment [6], in experiment [2] and in experiment [3] was “inactive” in each case. Besides, the activity change, negative = inhibition in experiment [4] (at 57.5 µM (top of the series)) is -0.872% (inactive). The max response in experiment [4] (setting [8]) was -10.5%; in experiment [4] (setting [9]) it was -4.41%.
For `COc1cc(CNC(=O)CCCC/C=C\C(C)C)ccc1O`, the Potency in experiment [1] is 7.94 µM (active). In experiment [6], the Potency entry is “inactive”. The activity change, negative = inhibition in experiment [4] (at 25.7 µM (top of the series)) is -6.95% (inactive). Moreover, the results for the max response in experiment [4] (setting [8]) and in experiment [4] (setting [9]) were -15.8% and -21%, respectively.
Consider `CC(C)c1ccc2c(c1O)CCC1C3=C(CC[C@]21C)C(=O)OC3` (some centres undefined), for which the Potency in experiment [1] was 15.8 µM (active). For the same compound, the Potency entry in experiment [6], in experiment [2] and in experiment [3] was “inactive” throughout. The activity change, negative = inhibition in experiment [4] (at 57.5 µM (top of the series)) was 1.46% (inactive). Besides, the max response is -9.02% in experiment [4] (setting [8]) and -0.042% in experiment [4] (setting [9]).
With `S=C=NCc1ccccc1`, in experiment [1], the Potency is 25.1 µM (active). Also, the Potency entry in experiment [6], in experiment [2] and in experiment [3] was “inactive” each time. In experiment [4] (at 57.5 µM (top of the series)), the activity change, negative = inhibition is 4.36% (inactive). For the same compound, the results for the max response in experiment [4] (setting [8]) and in experiment [4] (setting [9]) were -6.33% and 0.435%, respectively.
